MPTP block: inhibitors of mitochondrial permeability transition pore; isolated mouse mitochondria, Ca2+ swelling absorbance, 30 min; inhibition, % at 10 µM; 360,000 compounds, 1.4% hits;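 active = inhibition of 50% or more, scaled per plate between neutral and stimulator controls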;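 also: 0% = DMSO wells given calcium and 100% = 1 mM EGTA wells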
pCIP destab: p/CIP protein destabilization; F442A p/CIP-EGFP cells, EGFP fluorescence, 16 h; decrease of EGFP signal, % at 10 µM; 290,000 compounds, 0.01% hits;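 active = EGFP signal decrease of at least 30% at 10 µM or well 3 SD below plate mean, unless failing retest; inactive = the rest, including hits failing retest or dose response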
FAS-TE inh: FAS thioesterase (human) inhibition; P49327; recombinant FAS-TE, OMFH fluorogenic substrate, fluorescence endpoint; inhibition, % at 15 µM; 360,000 compounds, 0.67% hits; AID 602261;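 active = compounds whose normalised, plate-corrected inhibition of enzyme fluorescence in the single-dose primary screen is 50% or more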;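 also: 0% = DMSO with enzyme and 100% = substrate without enzyme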
NR3A LBD binder: NR3A (human) ligand-binding domain modulation; NR3A LBD differential scanning fluorimetry, Tm shift; 0% = protein alone, 100% = glycine-bound protein; Tm shift relative to glycine control, % at 25 µM; 340,000 compounds, 2.5% hits;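 active = melting temperature shift of at least 10% of the positive control shift, at one fixed dose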
MIN6 prolif-1: inducers of beta-cell replication in MIN6 cells | MIN6 cells proliferation, ATPlite luminescence, 48 h; cells starved in 0.2% serum; 100% = growth in 10% serum | proliferation, % at 10 µM | 330,000 compounds, 0.29% hits;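 active = compounds whose signal lies at least 3.5 SD above the mean of all wells on their plate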;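 also: 0% = DMSO-treated cells in low-serum medium and 100% = 10% serum control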
MIN6 prolif-2: confirmation of inducers of beta-cell replication in MIN6 cells; 920 tested, under 10 active; proliferation increase, % at 50 µM; MIN6 beta-cell proliferation, ATPlite luminescence, 48 h; cells kept in 0.2% serum; scaled between 0.2% and 10% serum; shares compounds with MIN6 prolif-1; AID 463095;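 active = proliferation increase above 40% at any of the four tested concentrations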
The depositor's hits bear a star. Compounds with a hit are over-represented: about 4.1% of the library has one in this group of screens.

Screening CCCC(=O)N1CCC1(C)C(=O)NS(=O)(=O)c1ccccc1 (stereo not given) returned MPTP block -2 and FAS-TE inh -7.
`COc1ccc(CC(=O)Nc2cc(S(C)(=O)=O)ccc2Cl)cc1S(=O)(=O)N1CCOCC1` gave MPTP block 0, FAS-TE inh -7 and NR3A LBD binder 2.
CCOC(=O)N1C(=O)[C@](CC)(c2ccccc2)N1C(=O)OCC was read as MPTP block -1, pCIP destab 7, FAS-TE inh 47, NR3A LBD binder -1, MIN6 prolif-1 12* and MIN6 prolif-2 -5.
`C(=Cc1c[nH]c2ccccc12)c1nccc2ccccc12` gave MPTP block 1, FAS-TE inh -1 and NR3A LBD binder -8.
Screening CCN(CC)S(=O)(=O)c1ccc2c3c(cccc13)C(=O)N2 returned MPTP block 1, pCIP destab -10, FAS-TE inh -7, NR3A LBD binder 2, MIN6 prolif-1 11* and MIN6 prolif-2 0.
Screening CCc1nc2ccc(C(=O)N3CCN(S(=O)(=O)CC)CC3)cn2c1N(CC)CCOC returned MPTP block -1 and FAS-TE inh -7.
`COc1cc2nc(Cl)nc(N3CCCCC3)c2cc1OC` gave MPTP block -1, pCIP destab -2, FAS-TE inh 0, NR3A LBD binder 0, MIN6 prolif-1 7.6* and MIN6 prolif-2 -3.
`COc1ccccc1N(C(=O)c1ccco1)C(C(=O)NC1CCCC1)c1cccs1` (stereo not given) gave MPTP block -2, pCIP destab -10, FAS-TE inh 2, NR3A LBD binder 0, MIN6 prolif-1 0.0* and MIN6 prolif-2 -1.
`Cc1cccc[n+]1CC(=O)/C=C1\N(C)c2ccccc2C1(C)C` gave MPTP block 1, pCIP destab -10, FAS-TE inh -11, NR3A LBD binder 0 and MIN6 prolif-1 -6.
For CCOC(=O)C1(C)CCN1C(=O)c1ccccc1OC(F)(F)F (stereo not given) the results were MPTP block 0 and FAS-TE inh -5.
Screening Cc1occc1C(=O)Nc1nnc(C(F)(F)F)s1 returned MPTP block 2, pCIP destab -11, FAS-TE inh -7, NR3A LBD binder 0 and MIN6 prolif-1 0.
`O/N=C/c1cn(-c2ccccc2)nc1-c1ccc2c(c1)OCCO2` gave MPTP block 1, pCIP destab -10, FAS-TE inh -22, NR3A LBD binder 2, MIN6 prolif-1 7.1* and MIN6 prolif-2 -5.
For COc1ccc(OCc2cc(C(=O)N(Cc3nccn3C)C(C)C)no2)c2ccccc12 the results were MPTP block -1, pCIP destab 1, FAS-TE inh 6, NR3A LBD binder 0, MIN6 prolif-1 12* and MIN6 prolif-2 -6.
Screening CC(=O)c1ccc(NC(=O)c2ccc3snnc3c2)cc1 returned MPTP block 0, pCIP destab 3, FAS-TE inh 1, NR3A LBD binder 5 and MIN6 prolif-1 2.
CCOC(=O)C1=CCN(S(=O)(=O)c2ccccc2Cl)C1c1cccc(F)c1 (stereo not given) was read as MPTP block -2 and FAS-TE inh 6.
Nc1ncnc2c1ncn2[C@@H]1O[C@H](C(=O)N[C@H]2c3ccccc3C[C@H]2O)[C@@H](O)[C@H]1O was read as MPTP block -1 and FAS-TE inh 0.
`CSc1ccc(Cn2c(C)c(C(=O)NCc3ccc(F)cc3)sc2=O)cc1` gave MPTP block 0 and FAS-TE inh 22.
Nc1ncnc2c1ncn2[C@@H]1O[C@H](CNC(=O)[C@H]2CCC(=O)N2)[C@@H](O)[C@H]1O was read as MPTP block -1, FAS-TE inh -11 and NR3A LBD binder 1.
CC(C)C[C@H]1CN(CCCC[C@@H]2CNC(=O)C(=O)N2CC2CCCCC2)C(=O)C(=O)N1CCc1ccccc1 was read as MPTP block -2 and FAS-TE inh 8.
Screening O=C(C(=O)N1CCN(c2ccccc2)CC1)c1ccncc1 returned MPTP block -1.
For Cc1ccc2c(n1)sc1c(-c3ccccc3)c(C#N)c(N)nc12 the results were MPTP block 2, pCIP destab -8, FAS-TE inh 12, NR3A LBD binder -8, MIN6 prolif-1 5.9* and MIN6 prolif-2 5.
`Nc1nc(CSc2nc3ccccc3s2)nc(N2CCCCC2)n1` gave MPTP block 0, pCIP destab -13, FAS-TE inh 9, NR3A LBD binder -4, MIN6 prolif-1 9.0* and MIN6 prolif-2 2.
Screening O=C(COC(=O)c1c[nH]c(=O)[nH]c1=O)Nc1ccccc1Br returned MPTP block 0, pCIP destab 1, FAS-TE inh -2, NR3A LBD binder 2 and MIN6 prolif-1 -5.
CCN(CC)C(=O)C1=C(C)N(CCCN2CCCC2=O)C(=O)C(CC(=O)NCCCN(C)C)C1 (stereo not given) was read as MPTP block -1 and FAS-TE inh -12.
`CCN(CC)c1ccc(/C=C(\C#N)c2ccccn2)cc1` gave MPTP block 4, pCIP destab -8, FAS-TE inh 21, NR3A LBD binder 4 and MIN6 prolif-1 -6.
For CCn1nc(NC(=O)c2cccs2)c2cc3ccccc3nc21 the results were MPTP block 1, pCIP destab -5, FAS-TE inh 7, NR3A LBD binder 0, MIN6 prolif-1 8.2* and MIN6 prolif-2 -6.
O=C(NCc1ccc(F)cc1)C(c1ccco1)N(C(=O)c1csnn1)c1ccccc1 (stereo not given) was read as MPTP block -1, pCIP destab 9, FAS-TE inh 0, NR3A LBD binder -2, MIN6 prolif-1 11* and MIN6 prolif-2 -4.
For CCCCOC(=O)CSc1nc2c(c(=O)[nH]c(=O)n2C)n1C/C=C(\C)Cl the results were MPTP block 2, pCIP destab -11, FAS-TE inh -6, NR3A LBD binder 1, MIN6 prolif-1 5.4* and MIN6 prolif-2 -4.
`CCOc1ccc(C(=O)Nc2ccc3c(c2)OCO3)cc1OCC` gave MPTP block 0, pCIP destab -6, FAS-TE inh 2, NR3A LBD binder 2, MIN6 prolif-1 5.5* and MIN6 prolif-2 3.
For c1csc(Cc2nn3c(-c4ccncc4)nnc3s2)c1 the results were MPTP block 0, pCIP destab -18, FAS-TE inh -3, NR3A LBD binder -3, MIN6 prolif-1 7.3* and MIN6 prolif-2 4.
CCCCn1c(-c2nonc2N)nc2ccccc21 was read as MPTP block 0, pCIP destab 0, FAS-TE inh 11, NR3A LBD binder 1, MIN6 prolif-1 8.1* and MIN6 prolif-2 -4.
Screening CC(NC(=O)OC1CCCCC1)N1C(=O)C2C3C=CC(C3)C2C1=O (stereo not given) returned MPTP block 1, pCIP destab -16, FAS-TE inh -4, NR3A LBD binder 2 and MIN6 prolif-1 -1.

Assay outcomes: PubChem, Sanford-Burnham Center for Chemical Genomics
